Results taken from PubChem BioAssay AID1159580 (chemical genetic matrix, 2015).
Screen size: about 5,500 compounds; about 2,000 (36%) were called active. Roughly 18% stayed inconclusive and do not appear here. Cut-off read from the data, not from the text of the source: active = normalized growth mostly below about 0.91 (no sharp cut-off); inconclusive = no clear call, values can overlap the other calls; inactive = mostly above about 0.92. The list shows a part of the results.

Assay: chemical genetic growth profiling, strain panel (AID 1159580);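 note: tested at 20 µM; growth read once vehicle control cultures reached saturation at 30 °C; 1 = growth at the plate median or of vehicle wells; lower values mean less growth of the strain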
Conditions: growth OD

Measured: normalized growth

Cc1cc(=O)n2c(-c3ccc(Cl)cc3)csc2n1
inactive: S. cerevisiae deletion strains, locus YAL013W, strain DEP1, hits give low values 0.975 | S. cerevisiae deletion strains, locus YBR229C, strain ROT2, hits give low values 0.954 | S. cerevisiae deletion strains, locus YCL061C, strain MRC1, hits give low values 0.951 | S. cerevisiae deletion strains, locus YDL101C, strain DUN1, hits give low values 0.936 | S. cerevisiae deletion strains, locus YDR150W, strain NUM1, hits give low values 0.976 | S. cerevisiae deletion strains, locus YEL061C, strain CIN8, hits give low values 0.931 | S. cerevisiae deletion strains, locus YGR078C, strain PAC10, hits give low values 0.96 | S. cerevisiae deletion strains, locus YHR030C, strain SLT2, hits give low values 0.712 | S. cerevisiae deletion strains, locus YHR087W, strain rtc3, hits give low values 0.927 | S. cerevisiae deletion strains, locus YJL187C, strain SWE1, hits give low values 0.965 | S. cerevisiae deletion strains, locus YJR043C, strain POL32, hits give low values 0.982 | S. cerevisiae deletion strains, locus YJR075W, strain HOC1, hits give low values 0.956 | S. cerevisiae deletion strains, locus YLR039C, strain RIC1, hits give low values 0.892 | S. cerevisiae deletion strains, locus YLR058C, strain SHM2 (second series), hits give low values 0.956 | S. cerevisiae deletion strains, locus YLR085C, strain ARP6, hits give low values 0.826 | S. cerevisiae deletion strains, locus YLR262C, strain YPT6, hits give low values 0.916 | S. cerevisiae deletion strains, locus YMR219W, strain ESC1, hits give low values 0.96 | S. cerevisiae deletion strains, locus YMR263W, strain SAP30, hits give low values 0.987 | S. cerevisiae deletion strains, locus YNL128W, strain TEP1, hits give low values 0.972 | S. cerevisiae deletion strains, locus YNL153C, strain GIM3, hits give low values 0.973 | S. cerevisiae deletion strains, locus YNL298W, strain CLA4 (second series), hits give low values 0.947 | S. cerevisiae deletion strains, locus YNL322C, strain KRE1, hits give low values 0.976 | S. cerevisiae deletion strains, locus YNR030W, strain Alg12, hits give low values 0.943 | S. cerevisiae deletion strains, locus YPL055C, strain LGE1, hits give low values 0.963 | S. cerevisiae deletion strains, locus YPL241C, strain CIN2, hits give low values 0.941 | S. cerevisiae deletion strains, locus YPR135W, strain CTF4, hits give low values 0.764 | S. cerevisiae strains, strain wild type, hits give low values 0.96
active: S. cerevisiae deletion strains, locus YML094W, strain GIM5, hits give low values 0.864
